Laboratory results reported in PubChem BioAssay (NCATS).
Where “and” joins values, the source holds several entries; their conditions need not be identical. Identical values can stand only once. Results filed as inconclusive are left out.

Assay: qHTS assay for small molecule agonists of retinoid X receptor alpha signaling (AID 588544)
Settings: HEK293T RXRa-UAS-bla, beta-lactamase reporter, 18 h; 530 nm emission
Description: NIH Chemical Genomics Center [NCGC] U.S. Environmental Protection Agency [EPA] National Institutes of Environmental Health Sciences [NIEHS] National Toxicology Program [NTP] NCGC Assay Overview The Retinoid X receptor (RXR), a nuclear hormone receptor is expressed in liver, spleen, placenta, epidermis, central nervous system. These receptors are able to form homo and heterodimers with other nuclear receptors and due to this heterodimerizing ability, RXR functions as master regulators producing diverse physiological effects. Three subtypes of RXR exist; alpha, beta and gamma. Retinoid X receptor alpha (RXR-alpha) has potential roles in metabolic signaling pathways, skin alopecia, dermal cysts, cardiac development, insulin sensitization etc. Therefore screening environmental chemicals on RXR-alpha signaling can be used for the studies focused on such therapeutic applications.
NCGC Assay Protocol Summary Using a beta-lactamase reporter-gene under control of Retinoid X receptor--alpha (RXR-alpha) response element, a cell-based assay [GeneBLAzer (RXR-alpha -UAS-bla assay developed by Invitrogen] was used to measure RXR-alpha ligands signaling. GeneBLAzer RXR-alpha -UAS-bla HEK293T cells were used with assay medium containing 2% charcoal-stripped FBS. The assay was performed in clear bottom black Greiner 1536-well plates. 9-cis-retinoic acid was used in the screen as the positive control. Library compounds were measured for their ability to stimulate the reporter gene activity. Compounds were screened in a titration series in 1536-well format. The fluorescence intensity (405 nm excitation, 460/530 nm emission) was measured using an EnVision plate reader. Data was normalized relative to 9-cis-retinoic acid control (500 nM, 100%), and DMSO only wells (basal, 0%). Concentration-response titration points for each compound were fitted to the Hill equation yielding concentrations of half-maximal stimulation (EC50) and maximal response (efficacy) values. qHTS protocol for RXR-alpha beta-lactamase assay in agonist mode [Step] [Parameter] [Value] [Description] 1. Reagent; 6 uL; 2500 cells/well 2. Incubation; 37 C for 4 hrs 3. Compounds; 23 nL; 0.59 nM to 92 uM 4. Controls (9-cis-retinoic acid); 23 nL, - One column with dose response, start 38 uM, 1:3 dilutions in duplicates - Final concentrations of 500 nM and 50 nM in two columns 5. Incubation; 37 C for 18 hrs 6. Detection reagent; 1 uL of CCF4-dye 7. Incubation; RT for 2 hrs 8. Detection; Fluorescence; Envision plate reader

Row | Compound | max response
1 | FC(F)(F)c1ccc(Cl)cc1 | -3.02% and -12.4%
2 | ClCc1ccccc1Cl | -22.8%
3 | CNC(=O)O/N=C(\SC)C(=O)N(C)C | -12.6%
4 | CS(=O)(=O)NC(=O)c1cc(Oc2ccc(C(F)(F)F)cc2Cl)ccc1[N+](=O)[O-] | 1.68%
5 | Nc1nc(N)nc(N)n1 | -6.58%
6 | O=C(O)C(F)(F)C(F)(F)C(F)(F)C(F)(F)C(F)(F)C(F)(F)C(F)(F)C(F)(F)F | 1.6% and -25.9%
7 | CCCCC(CC)C(=O)Cl (stereo not given) | -20.2%
8 | CC1(C)Cc2cccc(O)c2O1 | -1.21%
9 | CCOc1nc(C(Cl)(Cl)Cl)ns1 | -11.9%
10 | CCOC(=O)C(Cl)Cc1cc(-n2nc(C)n(C(F)F)c2=O)c(F)cc1Cl (stereo not given) | 14.3%
11 | S=C(S)NCCNC(=S)S | 9.28%
12 | CCOC(=O)COc1cc(-c2nn(C)c(OC(F)F)c2Cl)c(F)cc1Cl | 3.77%
13 | CCOP(=S)(S)OCC | -7.79%
14 | CCNc1nc(NC(C)(C)C)nc(SC)n1 | -0.223%
15 | O=C(O)c1c(Cl)ccc2cc(Cl)cnc12 | -15.1%
16 | Clc1ccccc1-c1nnc(-c2ccccc2Cl)nn1 | -1.99%
17 | CCC/C(=N\OCC)C1=C(O)CC(CC(C)SCC)CC1=O (stereo not given) | -4.54%
18 | CC(C)C1(C)N=C(c2nc3ccccc3cc2C(=O)O)NC1=O (stereo not given) | 5.36%
19 | O=C(NC(=O)c1c(F)cccc1F)Nc1cc(Cl)c(OC(F)(F)C(F)F)c(Cl)c1 | 5.34%
20 | CNC(=O)Oc1ccc(N(C)C)c(C)c1 | -30.4%

Row | Compound | max response
21 | Clc1ccc([C@@]2(Cn3cncn3)C[C@H](Br)CO2)c(Cl)c1 | -2.9%
22 | CC(Oc1cc(Cl)c(Cl)cc1Cl)C(=O)O (stereo not given) | -8.77%
23 | O=S(=O)(O)C(F)(F)C(F)(F)C(F)(F)C(F)(F)C(F)(F)C(F)(F)F | -12.5% and -11.4%
24 | CNC(=O)Oc1cccc2c1OC(C)(C)C2O (stereo not given) | -10.1%
25 | CNC(=O)N(C)c1nc2ccccc2s1 | -6.4%
26 | CCC(C)(C)c1cc(-n2nc3ccccc3n2)c(O)c(C(C)(C)CC)c1 | -3.41%
27 | Cc1cc(C)nc(NC(=O)NS(=O)(=O)c2ccccc2C(=O)OC2COC2)n1 | -3.21%
28 | O=C=Nc1ccc(Cl)cc1 | -14.4%
29 | CCC[CH2][Sn]([CH2]CCC)([CH2]CCC)[O][Sn]([CH2]CCC)([CH2]CCC)[CH2]CCC | -23.3%
30 | COC(=O)/C=C(\C)OP(=O)(OC)OC | -22.9%
31 | CCOP(=O)(OCC)SCSC(C)(C)C | 4.09%
32 | C#CC(C)(C)NC(=O)c1cc(Cl)cc(Cl)c1 | -7.53%
33 | C1=Cc2cccc3cccc1c23 | -12.5%
34 | c1ccccc1 | -2.6% and -9.93% and -11.1%
35 | CNC(=O)O/N=C/C(C)(C)S(C)(=O)=O | -16.6%
36 | CCCCCCCCCCCC#N | 7.65%
37 | COC(C)(C)CCC[C@H](C)C/C=C/C(C)=C/C(=O)OC(C)C | 10.5%
38 | CCCC1COC(Cn2cncn2)(c2ccc(Cl)cc2Cl)O1 (stereo not given) | 1.7%
39 | [CH3][Sn]([CH3])([Cl])[Cl] | -7.56%
40 | Cc1ccccc1CO[C@@H]1C[C@@]2(C(C)C)CC[C@]1(C)O2 | 4.66%
